These results are taken from ChEMBL document CHEMBL3988442, “University of Dundee, Small-Polar-MMV Screening Library” (2021).

Structures are written as SMILES. For some of these results: Results with a measured potency or affinity are listed apart.

Parameters in all cases: scale not given: direction of the effect not stated beside the values
In assay [1] the target is Protein translocase subunit SecA (Escherichia coli (strain K12)) (UniProt P10408). As to the kind of experiment: Assay to Identify E. coli SecA ATPase Inhibitors. The assay is classed as functional. Conditions: 30 µM.
Sequence of Protein translocase subunit SecA (Escherichia coli (strain K12)) (P10408 whole entry): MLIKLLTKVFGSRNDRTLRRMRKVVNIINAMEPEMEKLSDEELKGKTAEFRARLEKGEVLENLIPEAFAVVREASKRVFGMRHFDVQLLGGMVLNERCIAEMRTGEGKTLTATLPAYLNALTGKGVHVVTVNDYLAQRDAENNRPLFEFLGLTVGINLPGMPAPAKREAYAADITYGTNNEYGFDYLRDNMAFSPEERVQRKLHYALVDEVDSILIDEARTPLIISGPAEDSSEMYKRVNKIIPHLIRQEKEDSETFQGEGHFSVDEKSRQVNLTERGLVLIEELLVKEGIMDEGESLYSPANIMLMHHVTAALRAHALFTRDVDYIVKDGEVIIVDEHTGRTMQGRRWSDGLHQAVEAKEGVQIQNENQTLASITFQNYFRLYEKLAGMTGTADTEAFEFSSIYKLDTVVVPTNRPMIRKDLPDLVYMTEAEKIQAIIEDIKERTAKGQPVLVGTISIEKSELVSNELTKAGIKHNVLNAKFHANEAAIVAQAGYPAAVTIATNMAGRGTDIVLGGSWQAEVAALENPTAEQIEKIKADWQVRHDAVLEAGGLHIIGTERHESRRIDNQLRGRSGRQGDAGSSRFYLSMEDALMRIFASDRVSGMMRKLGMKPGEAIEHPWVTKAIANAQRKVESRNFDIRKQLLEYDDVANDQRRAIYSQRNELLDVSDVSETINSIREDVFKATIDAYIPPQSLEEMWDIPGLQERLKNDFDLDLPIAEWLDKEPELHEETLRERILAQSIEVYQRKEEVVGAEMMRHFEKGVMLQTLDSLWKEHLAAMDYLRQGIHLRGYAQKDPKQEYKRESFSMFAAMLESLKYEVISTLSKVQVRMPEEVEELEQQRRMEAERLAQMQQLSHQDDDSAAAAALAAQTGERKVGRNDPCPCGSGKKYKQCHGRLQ
Assay [2] has as its target T1, Ubiquitin-activating enzyme e1, putative (Leishmania donovani (strain BPK282A1)) (UniProt E9BSI1).
T1 sequence (whole entry): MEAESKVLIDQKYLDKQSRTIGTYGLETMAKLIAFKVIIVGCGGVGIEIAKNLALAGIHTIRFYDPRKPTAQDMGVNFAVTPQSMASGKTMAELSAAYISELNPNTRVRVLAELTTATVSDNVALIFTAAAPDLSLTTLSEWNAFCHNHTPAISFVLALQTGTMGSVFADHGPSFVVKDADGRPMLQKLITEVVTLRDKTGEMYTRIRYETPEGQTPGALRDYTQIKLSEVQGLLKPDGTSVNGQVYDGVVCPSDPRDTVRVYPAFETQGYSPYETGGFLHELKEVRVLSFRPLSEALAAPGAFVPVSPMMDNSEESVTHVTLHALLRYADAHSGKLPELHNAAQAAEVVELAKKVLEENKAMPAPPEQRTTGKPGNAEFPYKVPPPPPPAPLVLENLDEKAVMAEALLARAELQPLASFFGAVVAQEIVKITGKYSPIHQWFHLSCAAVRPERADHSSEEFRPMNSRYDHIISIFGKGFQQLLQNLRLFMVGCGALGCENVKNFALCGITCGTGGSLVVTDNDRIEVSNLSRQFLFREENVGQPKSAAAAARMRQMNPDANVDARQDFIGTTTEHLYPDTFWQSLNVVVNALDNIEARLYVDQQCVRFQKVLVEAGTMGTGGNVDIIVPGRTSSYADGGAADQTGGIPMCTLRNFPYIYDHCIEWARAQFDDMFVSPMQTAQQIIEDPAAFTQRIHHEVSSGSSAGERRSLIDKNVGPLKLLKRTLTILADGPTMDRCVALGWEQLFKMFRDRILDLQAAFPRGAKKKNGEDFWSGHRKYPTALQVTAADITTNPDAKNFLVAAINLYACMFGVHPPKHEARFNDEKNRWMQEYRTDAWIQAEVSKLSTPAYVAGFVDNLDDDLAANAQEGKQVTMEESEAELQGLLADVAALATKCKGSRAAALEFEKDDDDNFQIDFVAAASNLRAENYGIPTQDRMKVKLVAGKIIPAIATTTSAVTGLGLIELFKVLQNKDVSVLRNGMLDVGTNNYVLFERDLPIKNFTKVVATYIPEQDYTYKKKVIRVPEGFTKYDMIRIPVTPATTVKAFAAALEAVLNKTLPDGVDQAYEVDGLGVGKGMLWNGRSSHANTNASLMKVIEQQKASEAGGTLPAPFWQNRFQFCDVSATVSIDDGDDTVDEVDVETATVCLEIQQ
The experiment in a line: Leishmania donovani Ubiquitin Activating Enzyme (LdE1). The assay is classed as functional. Conditions: 30 µM.

Assay [3] deals with AMP-activated protein kinase, AMPK (Homo sapiens) (UniProt P54646+O43741+P54619+Q9UGJ0+Q9Y478+Q13131+Q9UGI9). The experiment in a line: AMP-dependent Kinase enzyme assay. An in vitro enzyme assay that detects ADP turnover that is directly proportional to AMPK activity. This uses naive AMPK that is activated during the assay with MK-8722. The conditions noted are these: 30 µM. The assay is classed as functional.

The target in assay [4] is Sialic acid-binding Ig-like lectin 9 (Homo sapiens) (UniProt Q9Y336). As to the kind of experiment: Hs-Siglec9 ALPHAscreen SOP 20170721. The conditions noted are these: 10 µM. In general terms: Alpha assays give light when donor and acceptor beads are brought close together.
Sequence of Sialic acid-binding Ig-like lectin 9 (Homo sapiens) (Q9Y336 whole entry): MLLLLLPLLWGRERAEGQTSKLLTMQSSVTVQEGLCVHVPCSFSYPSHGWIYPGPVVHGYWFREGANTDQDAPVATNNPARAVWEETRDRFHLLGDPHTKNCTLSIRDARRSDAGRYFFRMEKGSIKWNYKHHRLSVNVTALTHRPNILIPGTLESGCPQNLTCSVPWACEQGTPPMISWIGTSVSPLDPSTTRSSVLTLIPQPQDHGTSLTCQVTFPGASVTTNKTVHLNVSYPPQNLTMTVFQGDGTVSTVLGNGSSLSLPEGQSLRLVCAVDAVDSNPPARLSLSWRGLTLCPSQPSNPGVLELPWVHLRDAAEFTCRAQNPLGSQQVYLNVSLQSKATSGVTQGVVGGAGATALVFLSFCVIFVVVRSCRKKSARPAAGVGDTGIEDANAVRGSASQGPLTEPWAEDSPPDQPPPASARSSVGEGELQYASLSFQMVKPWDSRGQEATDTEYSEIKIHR
Another assay concerns Trypanosoma cruzi. The experiment in a line: Trypanosoma cruzi phosphomannomutase and mannose-1-phosphate guanylyltransferase assay. The conditions noted are these: 10 µM. It is filed as functional.
The target of assay [5] is T2, Arginase-2, mitochondrial (Homo sapiens) (UniProt P78540).
T2 sequence (whole entry): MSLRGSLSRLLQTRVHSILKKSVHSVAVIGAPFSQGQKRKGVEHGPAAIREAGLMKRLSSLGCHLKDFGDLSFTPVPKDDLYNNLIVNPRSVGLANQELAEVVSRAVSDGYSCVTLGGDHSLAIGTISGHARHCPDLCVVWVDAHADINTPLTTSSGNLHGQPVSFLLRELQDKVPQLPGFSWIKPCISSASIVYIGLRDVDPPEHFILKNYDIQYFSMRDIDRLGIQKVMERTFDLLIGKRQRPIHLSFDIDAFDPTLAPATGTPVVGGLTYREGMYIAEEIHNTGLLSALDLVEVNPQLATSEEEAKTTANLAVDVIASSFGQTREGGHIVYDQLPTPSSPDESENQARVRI
As to the kind of experiment: in vitro enzyme assay to detect the production of urea directly proportional to the activity of Arginase II. Further: in the data most compounds retested in dose-response had high values. The assay is classed as functional. The conditions noted are these: 33.3 µM.

Assay [6] addresses T3, Proteasome subunit beta (Trypanosoma cruzi) (UniProt O96673).
T3 sequence (whole entry): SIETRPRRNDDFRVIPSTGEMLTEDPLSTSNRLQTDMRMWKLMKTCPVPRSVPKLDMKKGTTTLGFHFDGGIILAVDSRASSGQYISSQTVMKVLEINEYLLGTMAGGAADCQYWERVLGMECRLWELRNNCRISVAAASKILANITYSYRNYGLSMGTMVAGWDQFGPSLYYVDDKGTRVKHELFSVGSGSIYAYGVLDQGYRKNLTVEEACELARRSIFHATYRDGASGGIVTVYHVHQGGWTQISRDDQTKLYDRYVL
The experiment in a line: Trypanosoma cruzi proteasome chymotrypsin-like activity (TcProtChymo) assay. Further: in the data most compounds retested in dose-response had high values. It is filed as functional. The conditions noted are these: 9.37 µM.

The next assay is filed under the species Homo sapiens. The experiment in a line: To identify inhibition of the IFN signalling (Jak-Stat) pathway via expression of an eGFP reporter gene under the control of an IFN-stimulated response element (ISRE) containing MxA promoter. It is filed as functional. The conditions noted are these: 30 µM.
Assay [7] has as its target T4, Tyrosyl-tRNA synthetase, putative (Trypanosoma cruzi (strain CL Brener)) (UniProt Q4DSP6).
T4 sequence (whole entry): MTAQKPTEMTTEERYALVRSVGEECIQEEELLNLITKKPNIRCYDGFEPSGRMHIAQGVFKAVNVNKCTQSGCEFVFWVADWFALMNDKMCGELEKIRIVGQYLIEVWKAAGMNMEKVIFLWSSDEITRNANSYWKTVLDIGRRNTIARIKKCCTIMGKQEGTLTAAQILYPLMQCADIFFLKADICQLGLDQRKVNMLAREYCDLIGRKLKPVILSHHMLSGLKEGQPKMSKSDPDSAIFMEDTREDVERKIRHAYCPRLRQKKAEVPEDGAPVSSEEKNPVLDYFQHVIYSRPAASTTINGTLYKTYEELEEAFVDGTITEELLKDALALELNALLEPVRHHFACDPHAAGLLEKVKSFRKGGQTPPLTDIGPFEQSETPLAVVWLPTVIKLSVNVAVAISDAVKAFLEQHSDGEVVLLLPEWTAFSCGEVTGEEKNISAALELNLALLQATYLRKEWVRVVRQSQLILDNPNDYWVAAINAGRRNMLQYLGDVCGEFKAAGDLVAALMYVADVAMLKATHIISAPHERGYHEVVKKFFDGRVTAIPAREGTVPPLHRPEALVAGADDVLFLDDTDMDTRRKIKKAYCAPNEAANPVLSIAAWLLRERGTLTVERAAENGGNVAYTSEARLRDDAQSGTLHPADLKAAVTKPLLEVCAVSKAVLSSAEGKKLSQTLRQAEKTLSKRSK
The experiment in a line: Trypanosoma cruzi tyrosyl tRNA synthetase (TcYRS) _High Tyrosine SOP. Further: in the data most compounds retested in dose-response had high values. The assay is classed as functional. The conditions noted are these: 30 µM.

Assay [8] concerns the target T4, Tyrosyl-tRNA synthetase, putative (Trypanosoma cruzi (strain CL Brener)). As to the kind of experiment: Trypanosoma cruzi tyrosyl tRNA synthetase (TcYRS) SOP. It is filed as functional. The conditions noted are these: 30 µM.
In assay [9] the target is Chromo domain-containing protein 1 (Saccharomyces cerevisiae (strain ATCC 204508 / S288c) (Baker's yeast)) (UniProt P32657). The experiment in a line: ScCHD-1 Enzyme Inhibition Assay. Further: in the data most compounds retested in dose-response had high values. It is filed as functional. The conditions noted are these: 30 µM.
Sequence of Chromo domain-containing protein 1 (Saccharomyces cerevisiae (strain ATCC 204508 / S288c) (Baker's yeast)) (P32657 whole entry, the tested form may be a part): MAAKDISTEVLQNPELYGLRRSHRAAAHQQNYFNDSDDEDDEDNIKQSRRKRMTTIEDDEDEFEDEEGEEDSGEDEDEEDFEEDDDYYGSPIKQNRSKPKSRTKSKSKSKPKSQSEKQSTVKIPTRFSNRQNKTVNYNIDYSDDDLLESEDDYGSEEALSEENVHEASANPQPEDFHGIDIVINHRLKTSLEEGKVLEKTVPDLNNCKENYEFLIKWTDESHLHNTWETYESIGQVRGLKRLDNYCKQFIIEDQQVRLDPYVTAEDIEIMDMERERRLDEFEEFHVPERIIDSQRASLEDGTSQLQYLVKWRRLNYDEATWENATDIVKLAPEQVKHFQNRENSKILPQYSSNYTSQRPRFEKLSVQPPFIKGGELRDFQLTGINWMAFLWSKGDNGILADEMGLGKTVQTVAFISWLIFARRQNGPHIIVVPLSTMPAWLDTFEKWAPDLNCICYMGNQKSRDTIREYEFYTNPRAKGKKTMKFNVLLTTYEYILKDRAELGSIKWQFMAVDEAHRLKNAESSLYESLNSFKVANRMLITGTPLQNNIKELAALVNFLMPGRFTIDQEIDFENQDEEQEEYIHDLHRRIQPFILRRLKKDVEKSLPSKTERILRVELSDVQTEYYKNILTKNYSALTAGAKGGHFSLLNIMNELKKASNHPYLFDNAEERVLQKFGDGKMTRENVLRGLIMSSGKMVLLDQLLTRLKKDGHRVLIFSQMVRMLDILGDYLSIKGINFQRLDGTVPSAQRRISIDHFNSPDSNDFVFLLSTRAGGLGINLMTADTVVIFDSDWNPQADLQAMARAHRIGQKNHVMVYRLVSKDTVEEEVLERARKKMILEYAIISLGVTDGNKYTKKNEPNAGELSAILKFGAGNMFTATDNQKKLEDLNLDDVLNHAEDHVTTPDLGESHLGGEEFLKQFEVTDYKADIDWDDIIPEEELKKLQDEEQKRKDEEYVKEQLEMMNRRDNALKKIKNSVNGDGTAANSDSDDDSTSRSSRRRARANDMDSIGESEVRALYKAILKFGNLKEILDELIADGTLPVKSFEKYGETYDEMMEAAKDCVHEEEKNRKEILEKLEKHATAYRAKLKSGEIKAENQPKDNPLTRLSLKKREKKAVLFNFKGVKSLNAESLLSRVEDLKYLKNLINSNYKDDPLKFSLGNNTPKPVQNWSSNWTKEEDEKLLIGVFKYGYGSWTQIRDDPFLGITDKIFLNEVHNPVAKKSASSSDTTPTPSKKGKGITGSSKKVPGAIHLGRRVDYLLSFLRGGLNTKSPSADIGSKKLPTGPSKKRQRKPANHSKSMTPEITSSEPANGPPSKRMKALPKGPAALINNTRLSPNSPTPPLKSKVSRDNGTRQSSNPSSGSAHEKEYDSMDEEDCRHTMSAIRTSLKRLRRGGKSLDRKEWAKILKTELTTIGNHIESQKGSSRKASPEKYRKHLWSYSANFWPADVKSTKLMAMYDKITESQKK

As for `O=C(C1CC1)N1CCCC1C1CCN(Cc2ccccc2)CC1` (stereo unspecified), the Percent Effect in [1] was -2.89%; in assay [2], 2.63%; in assay [3], 6.02%; in assay [4] it was -2.3%; in the assay on Trypanosoma cruzi it was 0.682%; in [5], -4.73%. The Percent Effect is 4.31% in assay [6]; -4.47% in the assay filed under Homo sapiens; 4.25% in assay [7]; 5.2% in assay [8]; -2.33% in [9].

`Cc1c(I)cccc1C(=O)NCC1(CO)CC1`: the Percent Effect in [1] is -4.35%; in assay [2], 13.5%; in [3], -3.32%; in assay [4], 13.5%; in the assay with Trypanosoma cruzi, 7.14%; in assay [5] it was 0.952%. Besides, the Percent Effect was 1.38% in assay [6]; -9.36% in the assay listed under Homo sapiens; 0.529% in [7]; 14.6% in assay [8]; -4.29% in assay [9].

On to `Cc1cccc(CN2C[C@@H]3CN(C(=O)c4ccsc4)C[C@@H]3C2=O)c1`, for which the Percent Effect in assay [1] was -2.06%; in assay [2] it was 7.79%; in [3] it was 5.77%; in assay [4] it was 6.12%; in the assay with Trypanosoma cruzi, -3.25%; in assay [5], 0%. Moreover, the Percent Effect in assay [6] stood at 13%; in the assay filed under Homo sapiens, 18.7%; in assay [7], 3.23%; in assay [8], 8.64%; in assay [9], 0.397%.

With `Cc1cc(C)c(CNC(=O)N2CCCC2c2ccccc2)c(=O)[nH]1` (stereo unspecified), the Percent Effect in assay [1] is -1.29%; in assay [2], -77.2%; in assay [3], 4.12%; in assay [4] it was 3.59%; in the assay on Trypanosoma cruzi, 3.59%; in assay [5], 3.23%. Moreover, the Percent Effect in assay [6] was 19.4%; in the assay listed under Homo sapiens it was -0.586%; in assay [7] it was 3.12%; in [8] it was 17.7%; in assay [9] it was -23.8%.

Regarding `COc1cc2ncn(CC(=O)NCCCN(C)C)c(=O)c2cc1OC`, the Percent Effect was -1.85% in assay [1]; 1.33% in assay [2]; -1.58% in assay [3]; 0.564% in [4]; -8.84% with Trypanosoma cruzi; -3.35% in assay [5]. The Percent Effect in assay [6] is 7.76%; in the assay filed under Homo sapiens, -4.68%; in assay [7] it was 4.23%; in [8], -53.9%; in assay [9] it was -7.79%.

Consider `Cn1cc(Cl)cc1C(=O)N1CCN(Cc2ccsc2)CC1`, for which the Percent Effect in assay [1] was -0.357%; in [2], 5.26%; in assay [3], 5.58%; in assay [4] it was -5.04%; with Trypanosoma cruzi, 4.13%; in assay [5] it was 0.766%. Besides, the Percent Effect in assay [6] is -1.67%; in the assay filed under Homo sapiens, -2.56%; in assay [7] it was 2.45%; in [8], 4.88%; in [9], -0.287%.

In the case of `Cc1nc(N2CCN(C)CC2)ncc1C(=O)N1CC(C)(C)C(C)(O)C1` (stereo unspecified), the Percent Effect in assay [1] was -0.364%; in [2], 2.7%; in [3] it was 6.69%; in assay [4] it was -5.09%; in the assay on Trypanosoma cruzi, -9.09%; in [5], -8.19%. In addition, the Percent Effect in [6] is 13%; in the assay filed under Homo sapiens, 11.1%; in [7], 0%; in [8], -16.1%; in assay [9], 103%.

Turning to `Cc1cc(C)n(C2CCCN(C(=O)c3cccc4[nH]ncc34)C2)n1` (stereo unspecified), the Percent Effect was -5.51% in [1]; -13.5% in [2]; 6.86% in [3]; -7.42% in [4]; -4.49% in the assay with Trypanosoma cruzi; -1.67% in assay [5]. In addition, the Percent Effect in assay [6] was 7.69%; in the assay filed under Homo sapiens, -0.356%; in assay [7] it was 6.93%; in assay [8], 3.66%; in assay [9], 2.88%.

With `O=C(c1cccs1)N1CCC(n2nc(-c3ccco3)ccc2=O)CC1`, the Percent Effect in assay [1] was -6.35%; in [2], 12.2%; in assay [3] it was 7.9%; in assay [4] it was 14%; in the assay with Trypanosoma cruzi it was -1.19%; in assay [5] it was -5.8%. Also, the Percent Effect in assay [6] was 12.9%; in the assay listed under Homo sapiens, 0.605%; in assay [7], 9.68%; in assay [8], 16.9%; in [9], -26.4%.

For the compound `Cc1cccc(CCC(=O)N2CCCC(c3cc(C(N)=O)[nH]n3)C2)c1` (stereo unspecified), the Percent Effect in [1] was -1.48%; in assay [2], -18.9%; in [3] it was 4.97%; in [4], 8.55%; in the assay with Trypanosoma cruzi, 6.13%; in assay [5] it was -10%. Also, the Percent Effect is 0.36% in assay [6]; 9.14% in the assay listed under Homo sapiens; 0.493% in assay [7]; 11.1% in [8]; -8.73% in assay [9].

As for `CN(C)c1cc(CNC(=O)c2cn(-c3ccc(F)cc3)nn2)ccn1`, the Percent Effect in [1] was -5.01%; in [2], 10.4%; in assay [3] it was 1.52%; in assay [4], 2.16%; in the assay with Trypanosoma cruzi it was 0.686%; in assay [5] it was 3.58%. Moreover, the Percent Effect in assay [6] was 14.2%; in the assay filed under Homo sapiens, 11.3%; in assay [7], 7.62%; in [8], 21.2%; in assay [9], -6.24%.
